The record followed here is ChEMBL document CHEMBL3988442, “University of Dundee, Small-Polar-MMV Screening Library” (2021).

For some of these results: Results with a measured potency or affinity are listed apart.

Design in all cases: scale not given: direction of the effect not stated beside the values
Experiment [1] has as its target Protein translocase subunit SecA (Escherichia coli (strain K12)) (UniProt P10408). As to the kind of experiment: Assay to Identify E. coli SecA ATPase Inhibitors. It counts as functional. As to conditions: 30 µM.
The target in experiment [2] is T1, Ubiquitin-activating enzyme e1, putative (Leishmania donovani (strain BPK282A1)) (UniProt E9BSI1).
T1 sequence (whole entry): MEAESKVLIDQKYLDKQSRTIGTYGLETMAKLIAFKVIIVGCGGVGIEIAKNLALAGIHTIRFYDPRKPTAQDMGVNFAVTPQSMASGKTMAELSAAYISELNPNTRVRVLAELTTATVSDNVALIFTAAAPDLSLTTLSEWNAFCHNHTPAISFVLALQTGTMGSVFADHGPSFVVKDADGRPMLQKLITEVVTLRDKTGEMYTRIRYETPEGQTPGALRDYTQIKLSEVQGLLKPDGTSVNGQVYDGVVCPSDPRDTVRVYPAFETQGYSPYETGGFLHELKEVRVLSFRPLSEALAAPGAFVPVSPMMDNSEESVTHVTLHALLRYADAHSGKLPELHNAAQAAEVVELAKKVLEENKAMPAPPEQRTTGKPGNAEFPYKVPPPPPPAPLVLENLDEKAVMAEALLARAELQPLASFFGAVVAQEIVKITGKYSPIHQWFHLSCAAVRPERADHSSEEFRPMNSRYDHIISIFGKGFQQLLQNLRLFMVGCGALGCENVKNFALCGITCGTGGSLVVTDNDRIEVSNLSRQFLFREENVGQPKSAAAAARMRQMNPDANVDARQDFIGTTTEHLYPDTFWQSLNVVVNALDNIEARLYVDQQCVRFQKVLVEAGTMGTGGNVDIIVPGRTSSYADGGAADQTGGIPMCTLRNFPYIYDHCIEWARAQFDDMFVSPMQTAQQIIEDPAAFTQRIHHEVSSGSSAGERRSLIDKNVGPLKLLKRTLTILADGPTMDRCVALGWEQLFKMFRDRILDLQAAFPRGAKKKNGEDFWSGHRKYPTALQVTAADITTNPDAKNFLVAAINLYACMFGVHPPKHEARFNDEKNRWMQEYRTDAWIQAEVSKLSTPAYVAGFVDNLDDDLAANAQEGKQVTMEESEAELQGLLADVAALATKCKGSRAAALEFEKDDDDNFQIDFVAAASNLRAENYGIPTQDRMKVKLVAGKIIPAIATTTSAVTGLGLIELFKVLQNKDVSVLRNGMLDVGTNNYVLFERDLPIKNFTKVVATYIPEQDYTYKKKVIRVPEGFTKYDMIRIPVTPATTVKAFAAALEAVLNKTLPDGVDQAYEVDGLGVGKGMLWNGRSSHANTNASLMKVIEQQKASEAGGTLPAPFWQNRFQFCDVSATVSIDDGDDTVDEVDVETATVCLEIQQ
As to the kind of experiment: Leishmania donovani Ubiquitin Activating Enzyme (LdE1). The experiment is classed as functional. As to conditions: 30 µM.

Experiment [3] concerns the target AMP-activated protein kinase, AMPK (Homo sapiens) (UniProt P54646+O43741+P54619+Q9UGJ0+Q9Y478+Q13131+Q9UGI9). The experiment can be described thus: AMP-dependent Kinase enzyme assay. An in vitro enzyme assay that detects ADP turnover that is directly proportional to AMPK activity. This uses naive AMPK that is activated during the assay with MK-8722. The experiment is classed as functional. As to conditions: 30 µM.

Experiment [4] concerns the target Sialic acid-binding Ig-like lectin 9 (Homo sapiens) (UniProt Q9Y336). As to the kind of experiment: Hs-Siglec9 ALPHAscreen SOP 20170721. The settings on record: 10 µM.
The test system of another experiment is Trypanosoma cruzi. As to the kind of experiment: Trypanosoma cruzi phosphomannomutase and mannose-1-phosphate guanylyltransferase assay. It counts as functional. The settings on record: 10 µM.
The target in experiment [5] is T2, Arginase-2, mitochondrial (Homo sapiens) (UniProt P78540).
T2 sequence (whole entry): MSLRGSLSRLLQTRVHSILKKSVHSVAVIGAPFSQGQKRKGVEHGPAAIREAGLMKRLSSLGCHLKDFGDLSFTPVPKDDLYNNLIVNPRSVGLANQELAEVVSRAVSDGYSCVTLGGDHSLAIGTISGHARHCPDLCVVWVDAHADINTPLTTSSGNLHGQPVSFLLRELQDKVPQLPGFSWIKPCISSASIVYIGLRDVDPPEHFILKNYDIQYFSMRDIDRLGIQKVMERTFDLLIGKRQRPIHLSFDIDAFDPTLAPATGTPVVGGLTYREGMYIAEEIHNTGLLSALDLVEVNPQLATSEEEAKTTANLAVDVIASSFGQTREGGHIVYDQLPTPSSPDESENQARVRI
The experiment can be described thus: in vitro enzyme assay to detect the production of urea directly proportional to the activity of Arginase II. Note: in the data most compounds retested in dose-response had high values. The experiment is classed as functional. The settings on record: 33.3 µM.

Experiment [6] addresses T3, Proteasome subunit beta (Trypanosoma cruzi) (UniProt O96673).
T3 sequence (whole entry): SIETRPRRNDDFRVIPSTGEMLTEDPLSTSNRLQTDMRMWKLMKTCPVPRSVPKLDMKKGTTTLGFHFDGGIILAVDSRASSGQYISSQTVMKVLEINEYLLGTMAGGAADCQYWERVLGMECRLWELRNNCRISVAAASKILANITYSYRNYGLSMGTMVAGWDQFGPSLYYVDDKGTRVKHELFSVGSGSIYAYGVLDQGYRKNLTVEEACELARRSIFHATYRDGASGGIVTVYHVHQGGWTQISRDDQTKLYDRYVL
The experiment can be described thus: Trypanosoma cruzi proteasome chymotrypsin-like activity (TcProtChymo) assay. Note: in the data most compounds retested in dose-response had high values. The experiment is classed as functional. The settings on record: 9.37 µM.

Another experiment is filed under the species Homo sapiens. The experiment can be described thus: To identify inhibition of the IFN signalling (Jak-Stat) pathway via expression of an eGFP reporter gene under the control of an IFN-stimulated response element (ISRE) containing MxA promoter. The experiment is classed as functional. The settings on record: 30 µM.
Experiment [7] deals with T4, Tyrosyl-tRNA synthetase, putative (Trypanosoma cruzi (strain CL Brener)) (UniProt Q4DSP6).
T4 sequence (whole entry): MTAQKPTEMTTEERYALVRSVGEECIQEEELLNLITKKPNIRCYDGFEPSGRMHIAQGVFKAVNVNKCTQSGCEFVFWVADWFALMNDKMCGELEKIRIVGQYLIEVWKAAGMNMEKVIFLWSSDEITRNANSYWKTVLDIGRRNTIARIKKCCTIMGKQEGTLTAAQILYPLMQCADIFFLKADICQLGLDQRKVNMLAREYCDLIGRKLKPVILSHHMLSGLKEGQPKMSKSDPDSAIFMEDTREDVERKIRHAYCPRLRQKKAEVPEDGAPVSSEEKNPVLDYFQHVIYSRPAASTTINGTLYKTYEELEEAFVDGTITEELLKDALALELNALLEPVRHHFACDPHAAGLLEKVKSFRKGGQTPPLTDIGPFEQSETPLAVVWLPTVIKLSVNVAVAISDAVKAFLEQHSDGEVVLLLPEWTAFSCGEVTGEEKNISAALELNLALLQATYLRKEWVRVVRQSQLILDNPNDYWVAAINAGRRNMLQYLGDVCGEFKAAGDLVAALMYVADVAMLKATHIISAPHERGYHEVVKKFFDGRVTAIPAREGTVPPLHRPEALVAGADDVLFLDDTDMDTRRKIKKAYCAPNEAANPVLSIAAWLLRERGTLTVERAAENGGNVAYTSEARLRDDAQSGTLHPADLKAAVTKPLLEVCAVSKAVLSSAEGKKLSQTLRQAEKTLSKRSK
As to the kind of experiment: Trypanosoma cruzi tyrosyl tRNA synthetase (TcYRS) _High Tyrosine SOP. Note: in the data most compounds retested in dose-response had high values. It counts as functional. The settings on record: 30 µM.

Experiment [8] concerns the target T4, Tyrosyl-tRNA synthetase, putative (Trypanosoma cruzi (strain CL Brener)). The experiment can be described thus: Trypanosoma cruzi tyrosyl tRNA synthetase (TcYRS) SOP. It counts as functional. The settings on record: 30 µM.
Experiment [9] addresses Chromo domain-containing protein 1 (Saccharomyces cerevisiae (strain ATCC 204508 / S288c) (Baker's yeast)) (UniProt P32657). As to the kind of experiment: ScCHD-1 Enzyme Inhibition Assay. Note: in the data most compounds retested in dose-response had high values. It counts as functional. As to conditions: 30 µM.

Protein translocase subunit SecA (Escherichia coli (strain K12)), sequence (P10408 whole entry): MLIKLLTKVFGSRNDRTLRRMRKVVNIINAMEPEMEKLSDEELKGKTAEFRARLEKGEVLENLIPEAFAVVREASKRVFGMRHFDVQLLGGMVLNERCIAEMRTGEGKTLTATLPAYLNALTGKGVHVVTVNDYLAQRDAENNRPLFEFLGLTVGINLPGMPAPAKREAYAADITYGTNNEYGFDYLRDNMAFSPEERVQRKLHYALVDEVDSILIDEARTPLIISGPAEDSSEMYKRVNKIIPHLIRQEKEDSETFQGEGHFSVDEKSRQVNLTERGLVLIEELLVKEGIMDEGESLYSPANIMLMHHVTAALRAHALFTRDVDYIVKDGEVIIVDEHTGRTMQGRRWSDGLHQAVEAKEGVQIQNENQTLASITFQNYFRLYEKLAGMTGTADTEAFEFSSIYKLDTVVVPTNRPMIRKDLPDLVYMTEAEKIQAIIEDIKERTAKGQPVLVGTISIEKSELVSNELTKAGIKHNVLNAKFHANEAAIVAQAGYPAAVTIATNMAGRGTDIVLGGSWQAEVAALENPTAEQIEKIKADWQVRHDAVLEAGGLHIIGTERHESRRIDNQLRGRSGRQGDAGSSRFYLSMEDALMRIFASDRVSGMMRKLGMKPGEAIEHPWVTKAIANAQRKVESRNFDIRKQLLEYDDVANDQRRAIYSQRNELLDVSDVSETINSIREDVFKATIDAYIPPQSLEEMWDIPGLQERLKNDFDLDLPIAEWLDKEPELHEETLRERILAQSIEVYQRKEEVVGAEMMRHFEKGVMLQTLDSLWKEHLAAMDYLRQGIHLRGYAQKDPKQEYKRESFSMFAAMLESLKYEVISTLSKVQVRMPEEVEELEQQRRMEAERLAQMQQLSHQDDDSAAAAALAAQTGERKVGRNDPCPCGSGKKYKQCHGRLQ
Chromo domain-containing protein 1 (Saccharomyces cerevisiae (strain ATCC 204508 / S288c) (Baker's yeast)), sequence (P32657 whole entry, the tested form may be a part): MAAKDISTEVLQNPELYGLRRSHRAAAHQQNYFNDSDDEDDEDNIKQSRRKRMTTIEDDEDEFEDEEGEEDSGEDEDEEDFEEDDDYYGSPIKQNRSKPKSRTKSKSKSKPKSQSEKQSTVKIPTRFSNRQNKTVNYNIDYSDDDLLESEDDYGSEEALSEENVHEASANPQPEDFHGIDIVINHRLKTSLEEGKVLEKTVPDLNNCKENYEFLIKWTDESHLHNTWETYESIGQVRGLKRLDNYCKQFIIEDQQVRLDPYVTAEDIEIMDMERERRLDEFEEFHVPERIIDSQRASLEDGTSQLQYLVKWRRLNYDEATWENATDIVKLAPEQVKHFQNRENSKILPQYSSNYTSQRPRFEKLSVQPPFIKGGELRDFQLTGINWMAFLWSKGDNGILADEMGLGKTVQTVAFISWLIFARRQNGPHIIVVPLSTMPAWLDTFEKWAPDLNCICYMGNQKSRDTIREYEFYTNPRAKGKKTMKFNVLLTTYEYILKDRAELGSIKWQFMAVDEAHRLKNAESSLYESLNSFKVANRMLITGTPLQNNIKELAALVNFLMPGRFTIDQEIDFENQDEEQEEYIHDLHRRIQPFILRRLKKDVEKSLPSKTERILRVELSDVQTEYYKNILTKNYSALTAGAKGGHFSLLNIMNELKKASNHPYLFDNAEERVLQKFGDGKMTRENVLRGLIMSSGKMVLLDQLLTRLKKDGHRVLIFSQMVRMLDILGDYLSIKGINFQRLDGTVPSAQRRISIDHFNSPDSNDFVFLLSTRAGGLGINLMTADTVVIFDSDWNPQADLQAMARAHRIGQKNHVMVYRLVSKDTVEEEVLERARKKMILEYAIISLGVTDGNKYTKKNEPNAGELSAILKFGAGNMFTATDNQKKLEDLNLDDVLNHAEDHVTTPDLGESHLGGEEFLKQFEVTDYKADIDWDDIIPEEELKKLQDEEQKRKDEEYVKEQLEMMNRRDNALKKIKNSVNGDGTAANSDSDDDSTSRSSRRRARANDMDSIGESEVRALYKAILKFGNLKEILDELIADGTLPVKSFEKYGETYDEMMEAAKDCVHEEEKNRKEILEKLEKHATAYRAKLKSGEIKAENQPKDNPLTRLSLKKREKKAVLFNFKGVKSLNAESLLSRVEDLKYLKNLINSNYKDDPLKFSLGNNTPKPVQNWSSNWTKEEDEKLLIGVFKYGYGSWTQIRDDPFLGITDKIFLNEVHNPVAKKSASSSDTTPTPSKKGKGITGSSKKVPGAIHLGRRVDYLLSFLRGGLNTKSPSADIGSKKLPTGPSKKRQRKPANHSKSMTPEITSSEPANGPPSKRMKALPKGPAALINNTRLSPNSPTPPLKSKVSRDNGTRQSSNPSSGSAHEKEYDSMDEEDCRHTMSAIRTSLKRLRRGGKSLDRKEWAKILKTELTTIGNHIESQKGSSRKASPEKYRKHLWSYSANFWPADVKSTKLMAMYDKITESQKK
Sialic acid-binding Ig-like lectin 9 (Homo sapiens), sequence (Q9Y336 whole entry): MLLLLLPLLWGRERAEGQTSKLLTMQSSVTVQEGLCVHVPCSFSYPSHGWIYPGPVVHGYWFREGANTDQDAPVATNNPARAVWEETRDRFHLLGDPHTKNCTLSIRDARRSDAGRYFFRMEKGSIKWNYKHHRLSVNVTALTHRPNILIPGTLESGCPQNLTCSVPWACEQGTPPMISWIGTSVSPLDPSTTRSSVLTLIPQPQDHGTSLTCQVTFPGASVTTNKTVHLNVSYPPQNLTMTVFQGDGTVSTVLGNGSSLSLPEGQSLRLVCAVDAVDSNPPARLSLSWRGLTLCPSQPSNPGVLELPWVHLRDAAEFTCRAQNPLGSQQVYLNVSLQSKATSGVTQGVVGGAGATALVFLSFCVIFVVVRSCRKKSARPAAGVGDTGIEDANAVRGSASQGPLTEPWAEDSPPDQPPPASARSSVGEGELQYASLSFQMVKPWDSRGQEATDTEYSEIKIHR

As to `Cc1nc(CN2CCc3ncnc(-c4ccc(F)cc4)c3CC2)cs1`, the Percent Effect in experiment [1] is -3.21%; in experiment [2] it was 10.8%; in experiment [3], 5.22%; in experiment [4] it was -0.105%; in the experiment on Trypanosoma cruzi it was -1.66%; in experiment [5] it was 9.87%. Also, the Percent Effect in experiment [6] was 18.4%; in the experiment filed under Homo sapiens it was -9.45%; in experiment [7], 5.41%; in [8], 17.9%; in experiment [9], -0.896%.

As to `Cc1ccc2c(c1)c(CNC(=O)C1CC(=O)N(C3CCCC3)C1)nn2C` (stereo unspecified), the Percent Effect was 1.21% in experiment [1]; 0% in [2]; 4.01% in experiment [3]; 6.8% in experiment [4]; -7.34% in the experiment on Trypanosoma cruzi; -1.43% in experiment [5]. In addition, the Percent Effect in experiment [6] is 21%; in the experiment filed under Homo sapiens it was 10%; in experiment [7], 3.7%; in experiment [8], 0%; in experiment [9], -5.94%.

Take `O=C(c1ccoc1)N1CC[C@@H]2O[C@H](COCc3ccccn3)CC[C@@H]21`: the Percent Effect was 4.07% in experiment [1]; 8.11% in experiment [2]; 2.6% in experiment [3]; -13.6% in [4]; -3.42% with Trypanosoma cruzi; 2.87% in experiment [5]. In addition, the Percent Effect in [6] was 21.4%; in the experiment listed under Homo sapiens, 7.99%; in experiment [7] it was 2.16%; in experiment [8], 10.3%; in experiment [9], -3.84%.

On to `CCS(=O)(=O)N1CCC2(CCC2NC(=O)c2ccn(C)c2)CC1` (stereo unspecified), for which the Percent Effect in experiment [1] was -3.75%; in experiment [2] it was 10.8%; in [3] it was 1.1%; in experiment [4] it was -0.914%; in the experiment with Trypanosoma cruzi it was 3.62%; in experiment [5], -6.69%. For the same compound, the Percent Effect was 18.8% in [6]; -26% in the experiment listed under Homo sapiens; 4.32% in experiment [7]; 15.4% in experiment [8]; -3.62% in experiment [9].

On to `Cc1oc(C(=O)O)cc1S(=O)(=O)Nc1ccc(Cl)c(F)c1`, for which the Percent Effect in [1] was -4.46%; in experiment [2], 0%; in [3], 1.91%; in experiment [4], 3.7%; with Trypanosoma cruzi, -5.24%; in experiment [5], 2.85%. Also, the Percent Effect was -2.2% in [6]; 27.1% in the experiment listed under Homo sapiens; -2.91% in [7]; -4.88% in experiment [8]; -4.31% in experiment [9].

Take `COc1c(C(=O)NCc2cccnc2)nnn1Cc1ccc(C)cc1`: the Percent Effect is -1.69% in experiment [1]; 1.33% in [2]; 1.61% in [3]; 3.68% in experiment [4]; -4.13% in the experiment on Trypanosoma cruzi; 1.23% in experiment [5]. Further, the Percent Effect came to 4.25% in [6]; 5.48% in the experiment listed under Homo sapiens; 1.06% in experiment [7]; 2.56% in experiment [8]; 0.167% in experiment [9].

As to `CC(C)NS(=O)(=O)c1cc(C(=O)O)cc(-c2ccc(CN(C)C)cc2)c1`, the Percent Effect was -8.02% in [1]; 0% in [2]; 5.48% in experiment [3]; -7.27% in experiment [4]; -3.81% in the experiment on Trypanosoma cruzi; -0.248% in [5]. In addition, the Percent Effect in experiment [6] is 13.7%; in the experiment filed under Homo sapiens, 0.283%; in experiment [7], 0%; in experiment [8], 1.24%; in experiment [9] it was -4.61%.

Regarding `CC(O)CN1CCN(Cc2nnc(C3CC3)o2)CC1` (stereo unspecified), the Percent Effect in [1] was -2.68%; in [2], 22.8%; in experiment [3] it was -5.24%; in experiment [4], -11.8%; in the experiment with Trypanosoma cruzi, 6.7%; in [5] it was 4.56%. Also, the Percent Effect was 15% in experiment [6]; -18.4% in the experiment filed under Homo sapiens; 6.4% in experiment [7]; 21.5% in [8]; -4.52% in experiment [9].

`NC(=O)C1CCN(Cn2nc(-c3ccc(F)cc3)oc2=O)CC1`: the Percent Effect in [1] is -3.92%; in experiment [2] it was 2.6%; in experiment [3] it was 9.43%; in [4], 0.452%; with Trypanosoma cruzi, -22.7%; in experiment [5], 4.14%. The Percent Effect in experiment [6] was 22%; in the experiment filed under Homo sapiens it was 24.3%; in experiment [7], -1.07%; in experiment [8], 1.24%; in experiment [9], -2.23%.

Regarding `Cc1ccccc1-c1cc(C(=O)N2CCn3c(C)nnc3C2)[nH]n1`, the Percent Effect was -5.53% in experiment [1]; 10.5% in experiment [2]; -1.51% in [3]; 3.48% in experiment [4]; 6.01% in the experiment on Trypanosoma cruzi; 0% in [5]. For the same compound, the Percent Effect in experiment [6] was 4.34%; in the experiment filed under Homo sapiens, 4.27%; in experiment [7], -0.49%; in experiment [8], 17.1%; in experiment [9] it was -10.8%.

Turning to `CCc1nc(C2CCCN(C(=O)c3cnn(CC)c3)C2)no1` (stereo unspecified), the Percent Effect was -7.03% in experiment [1]; 0% in experiment [2]; 3.03% in [3]; -1.97% in [4]; -5.16% with Trypanosoma cruzi; 1.18% in experiment [5]. Further, the Percent Effect is 5.66% in experiment [6]; -8.3% in the experiment listed under Homo sapiens; 1.06% in experiment [7]; 5.2% in experiment [8]; -2.87% in experiment [9].
